Here are results for 9 molecules from PubChem BioAssay.

The nature of assay [1]: HepG2 liver cancer cell viability effects, profiling panel, resazurin fluorescence, 24 h, PK04 Diversity Set (AID 1172). The settings on record: higher = more signal. A general note: The colour change of resazurin is a common sign of viable cells or microbes.
A short description of assay [2]: basal S. cerevisiae growth modulation, no modifier, primary screen, OD600, strain BY4716, 24 h, basal condition (AID 1173). Conditions: OD600, 24 h, higher = more signal, called active from +8 up or from −8 down.
Assay [3] in a line: MM1S myeloma cell viability, profiling panel, resazurin fluorescence, basal, 24 h, PK04 Diversity Set (AID 1174). Conditions: higher = more signal, called active from +8 up or from −8 down.
Assay [4] deals with Dihydroorotate dehydrogenase (quinone), mitochondrial (Plasmodium falciparum (isolate 3D7)) (UniProt Q08210). Description: PfDHODH enzyme inhibitors, primary screen, biochemical, C-terminal His tag, absorbance 600 nm (AID 1175).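 Further: recombinant parasite enzyme with a five histidine tag at its C terminus.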 The settings on record: DCIP absorbance 600 nm, higher = more signal, called active from +8 up or from −8 down.
Assay [5] is described as follows: P. aeruginosa biofilm formation inhibitors, primary screen, strain PAO1, LB-PBS medium, absorbance 600 nm (AID 1176). Conditions: P. aeruginosa PAO1 growth/biofilm, A600, 12 h; higher = more signal.
A short description of assay [6]: S. cerevisiae RM11-1a growth modifiers, primary screen, strain RM11-1a, OD600, basal, 24 h (AID 1177).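 Further: cultures grown under basal conditions with no added stressor.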 The settings on record: OD600, 24 h, higher = more signal, called active from +8 up or from −8 down.
Assay [7] is described as follows: E. coli acrAB mutant growth effects, primary screen, E. coli filamentation inducers, strain DRC39, OD650, 24 h (AID 1178).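 Further: growth measured as culture turbidity by optical density at 650 nm.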 The settings on record: higher = more signal, called active from +8 up or from −8 down.
The nature of assay [8]: E. coli acrAB mutant growth effects, primary screen, E. coli filamentation inducers, strain DRC39, OD650, 48 h (AID 1179).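 Further: screen aims at cell division blockers that make cells filament.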 Conditions: E. coli DRC39 delta-acrAB growth, higher = more signal, called active from +8 up or from −8 down.
Assay [9] in a line: RPMI8226 myeloma cell viability, profiling panel, resazurin fluorescence, basal, 24 h, PK04 Diversity Set (AID 1180).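 Further: RPMI8826 multiple myeloma cell line at 5000 cells per well.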 Conditions: higher = more signal.
Assay [10] deals with E3 ubiquitin-protein ligase XIAP (Homo sapiens) (UniProt P98170). Description: XIAP binders, primary screen, biophysical, small-molecule microarray, fluorescence 635 nm (AID 1181).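 Further: score merges 667 nm emission and signal to noise over triplicate slides.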 The settings on record: small-molecule microarray binding, higher = more signal.
Assay [11] has as its system XIP peptide (Xip251-270) binding. Description: small-molecule binders of XIP peptide, primary screen, biochemical, small-molecule microarray, fluorescence 635/667 nm, 0.1 µg/mL protein (AID 1182). Conditions: fluorescent protein binding, 635 nm, higher = more signal, called active from +8 up or from −8 down.
For a further assay, the system named is XIP peptide (Xip251-270). Description: small-molecule binders of XIP peptide, primary screen, biochemical, small-molecule microarray, fluorescence 635/667 nm, 0.5 µg/mL protein (AID 1183). The settings on record: small-molecule microarray binding, fluorescence 635 nm; higher = more signal.
Assay [12] is described as follows: Plasmodium falciparum growth inhibition, primary screen, strain 3D7, DAPI fluorescence, 100 nL (AID 1184).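 Further: parasites grown inside human red blood cells in medium with human serum.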 Conditions: P. falciparum 3D7 growth, 3 d, higher = more signal.
Assay [13] addresses Homeobox protein Hox-A13 (Mus musculus) (UniProt Q62424). Nature of the assay: inhibitors of HoxA13-DNA binding, primary screen, biochemical, fluorescence polarization, labeled oligonucleotide (AID 1185). The settings on record: 15 min, higher = more signal, called active from +8 up or from −8 down. A general note: Polarisation of emitted light reports the rotation of a fluorescent probe.

The nature of assay [14]: inhibitors of hydroxyurea-induced Chk1 phosphorylation, primary screen, imaging, HeLa, phospho-Chk1 antibody, percent positive cells (AID 1186). Conditions: hydroxyurea-induced phospho-Chk1 immunofluorescence imaging, higher = more signal.
Assay [15] in a line: inhibitors of hydroxyurea-induced Chk1 phosphorylation, primary screen, imaging, HeLa, phospho-Chk1 nuclear intensity (AID 1187). Conditions: hydroxyurea-induced phospho-Chk1 immunofluorescence imaging, higher = more signal.

The source made the active and inactive calls. Unless noted, how the calls were made is not given here.

Chain of E3 ubiquitin-protein ligase XIAP (Homo sapiens) (P98170 whole entry, looked up): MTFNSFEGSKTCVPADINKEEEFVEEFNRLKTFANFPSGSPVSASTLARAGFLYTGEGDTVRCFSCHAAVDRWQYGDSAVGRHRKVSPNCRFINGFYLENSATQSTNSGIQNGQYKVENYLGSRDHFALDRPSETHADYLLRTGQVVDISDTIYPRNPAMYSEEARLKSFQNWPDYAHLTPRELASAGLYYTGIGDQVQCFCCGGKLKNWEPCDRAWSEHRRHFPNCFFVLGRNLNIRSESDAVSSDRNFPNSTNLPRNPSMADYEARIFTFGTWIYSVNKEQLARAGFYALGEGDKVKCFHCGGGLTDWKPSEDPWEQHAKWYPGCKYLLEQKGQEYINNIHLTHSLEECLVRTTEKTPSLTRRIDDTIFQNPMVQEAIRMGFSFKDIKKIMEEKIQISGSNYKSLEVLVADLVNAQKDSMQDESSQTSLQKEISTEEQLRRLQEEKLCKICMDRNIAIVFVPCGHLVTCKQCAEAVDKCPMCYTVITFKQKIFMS
Chain of Dihydroorotate dehydrogenase (quinone), mitochondrial (Plasmodium falciparum (isolate 3D7)) (Q08210 whole entry, looked up): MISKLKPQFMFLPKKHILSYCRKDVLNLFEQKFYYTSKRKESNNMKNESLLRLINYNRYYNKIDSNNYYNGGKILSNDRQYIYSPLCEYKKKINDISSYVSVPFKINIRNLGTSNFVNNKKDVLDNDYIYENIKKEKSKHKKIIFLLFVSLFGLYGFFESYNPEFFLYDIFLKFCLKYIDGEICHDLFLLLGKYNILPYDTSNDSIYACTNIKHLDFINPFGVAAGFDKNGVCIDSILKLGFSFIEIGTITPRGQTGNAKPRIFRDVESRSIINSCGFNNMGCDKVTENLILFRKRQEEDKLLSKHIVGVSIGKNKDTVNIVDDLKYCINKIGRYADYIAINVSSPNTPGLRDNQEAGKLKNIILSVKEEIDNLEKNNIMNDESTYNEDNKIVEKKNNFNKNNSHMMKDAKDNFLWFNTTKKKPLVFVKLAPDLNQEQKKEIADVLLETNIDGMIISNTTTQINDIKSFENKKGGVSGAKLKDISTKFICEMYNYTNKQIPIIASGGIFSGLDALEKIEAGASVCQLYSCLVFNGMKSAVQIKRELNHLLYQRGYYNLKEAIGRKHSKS
Chain of Homeobox protein Hox-A13 (Mus musculus) (Q62424 whole entry, looked up): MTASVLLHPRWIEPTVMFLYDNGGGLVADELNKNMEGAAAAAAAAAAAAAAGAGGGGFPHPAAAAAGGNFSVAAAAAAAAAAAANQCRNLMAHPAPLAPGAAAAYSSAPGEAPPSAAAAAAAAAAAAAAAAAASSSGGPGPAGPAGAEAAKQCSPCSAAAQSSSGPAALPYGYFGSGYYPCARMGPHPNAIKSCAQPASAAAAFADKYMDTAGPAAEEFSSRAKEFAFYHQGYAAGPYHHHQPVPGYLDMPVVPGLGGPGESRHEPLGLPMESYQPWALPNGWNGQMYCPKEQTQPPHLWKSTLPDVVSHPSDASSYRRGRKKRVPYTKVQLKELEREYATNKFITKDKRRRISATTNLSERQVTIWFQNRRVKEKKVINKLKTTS

`CC(C)C(CO)N1C(=O)[C@@H]2[C@H]3C(=O)OCC=C[C@H]3OC23C=CCN(Cn2nnc4ccccc42)C(=O)[C@@H]13` (some centres undefined): the z-score is 0.288 in assay [1]; 0.959 (inactive) in [2]; -0.281 (inactive) in assay [3]; 0.894 (inactive) in assay [5]; 0.68 (inactive) in [6]; -0.497 (inactive) in assay [7]. The z-score in assay [8] was -0.708 (inactive); in assay [9], -0.0558; in [12] it was -0.229; in assay [13] it was -3.05 (inactive); in assay [14], 0.123 (inactive); in assay [15] it was 0.11 (inactive). The composite z-score in [4] is 0.237 (inactive); in assay [10], 0.175; in assay [11] it was -0.406 (inactive); in the assay with XIP peptide (Xip251-270), -0.705.

For the molecule `C[C@@H]1ON(c2ccccc2)[C@H](c2ccccc2)[C@H]1C(=O)N1C(=O)OC[C@H]1Cc1ccccc1`, the z-score was 1.07 in assay [1]; 0.534 (inactive) in assay [2]; 0.962 (inactive) in assay [3]; 0.0238 (inactive) in assay [5]; 1.39 (inactive) in assay [6]; 0.884 (inactive) in assay [7]. Further, the z-score in assay [8] was 0.934 (inactive); in assay [9], 0.852; in [12], -1.96; in assay [13], -1.4 (inactive); in assay [14] it was -0.673 (inactive); in assay [15], -0.308 (inactive). For the same molecule, the composite z-score in assay [4] is -0.255 (inactive); in [10] it was -0.1; in [11], 0.0959 (inactive); with XIP peptide (Xip251-270) it was 0.351.

Take `CCC[C@@H]1C[C@@]1(CCC)[C@@H](NC(=O)c1cccs1)c1ccc(Cl)cc1`: the z-score in assay [1] was 1.82; in assay [2], -0.779 (inactive); in [3] it was 1.19 (inactive); in assay [5], 0.852 (inactive); in assay [6], 0.235 (inactive); in assay [7], 0.279 (inactive). Also, the z-score in assay [8] was 0.372 (inactive); in assay [9] it was 2.95; in assay [12] it was -0.76; in assay [13], -1.93 (inactive); in assay [14], -0.248 (inactive); in [15], -0.143 (inactive). For the same molecule, the composite z-score in assay [4] is -0.118 (inactive); in [10] it was -0.193; in [11], -0.0569 (inactive); in the assay on XIP peptide (Xip251-270) it was 0.0455.

`COc1ccc([Si](C)(C)[C@@H]2[C@@H](CC(=O)N3Cc4ccccc4C[C@H]3CO)O[C@]3(C(=O)N(Cc4cccc(N5CCCCC5=O)c4)c4ccccc43)[C@H]2C)cc1`: the z-score in assay [1] was -1.16; in assay [2] it was 0.0062 (inactive); in assay [3], -3.09 (inactive); in assay [5], 0.331 (inactive); in [6], 1.98 (inactive); in [7], -0.453 (inactive). Further, the z-score was -0.878 (inactive) in [8]; -2.15 in [9]; -2.91 in assay [12]; -2.57 (inactive) in assay [13]; -0.559 (inactive) in assay [14]; -0.304 (inactive) in [15]. Moreover, the composite z-score was -1.02 (inactive) in assay [4], -0.148 in [10], 1.63 (inactive) in assay [11] and 0.737 in the assay on XIP peptide (Xip251-270).

For the molecule `Cc1ccc(S[C@]2(C(=O)NCc3ccccc3)CC(=O)N(C3Cc4ccccc4C3)[C@@H]2c2ccc(CO)cc2I)cc1`, the z-score in [1] was -0.0974; in assay [2], -2.95 (inactive); in [3], -2.61 (inactive); in assay [5], 0.761 (inactive); in assay [6], -2.63 (inactive); in assay [7], 0.964 (inactive). Further, the z-score in [8] was 1.52 (inactive); in assay [9], -1.89; in assay [12], 0.237; in assay [13], -1.78 (inactive); in [14], -0.424 (inactive); in assay [15], -0.164 (inactive). For the same molecule, the composite z-score in assay [4] is -1.29 (inactive); in assay [10], -0.315; in assay [11] it was 1.77 (inactive); with XIP peptide (Xip251-270), 0.23.

As to `C=C[C@H](C)[C@H](OC(=O)Nc1ccc(SC)cc1)c1ccc(O)c2ccccc12`, the z-score is -1.13 in assay [1]; -18.5 (active) in assay [2]; -3.69 (inactive) in assay [3]; 0.802 (inactive) in assay [5]; -3.62 (inactive) in [6]; -1.46 (inactive) in assay [7]. Also, the z-score in [8] was -1.6 (inactive); in [9] it was -2.55; in [12] it was -0.243; in assay [13] it was -5.27 (inactive); in assay [14], -0.08 (inactive); in [15], -0.437 (inactive). The composite z-score was -2.47 (inactive) in assay [4], 0.0528 in assay [10], 0.273 (inactive) in assay [11] and 0.151 with XIP peptide (Xip251-270).

`COC(=O)c1ccc(OC)c(/C=C\CC(CCc2ccccc2)OC(C)=O)c1` (centres undefined): the z-score in [1] is -0.928; in [2] it was -0.527 (inactive); in assay [3], -0.0834 (inactive); in [5], -0.131 (inactive); in assay [6], -0.424 (inactive); in assay [7], 0.0214 (inactive). For the same molecule, the z-score in assay [8] is -0.238 (inactive); in [9], 0.271; in [12] it was 0.522; in assay [13], -1.15 (inactive); in assay [14], 0.177 (inactive); in assay [15] it was 0.453 (inactive). Further, the composite z-score was -0.162 (inactive) in [4], -0.253 in assay [10], -0.521 (inactive) in assay [11] and -0.187 with XIP peptide (Xip251-270).

Consider `C=CCOC(=O)[C@@H]1[C@H]2C(=O)O[C@H](c3ccccc3)[C@H](c3ccccc3)N2[C@H](c2ccc(OCCOC(=O)[C@@H]3C[C@@H]4C(=O)N[C@@H](CCCCNC(C)=O)C(=O)N4[C@@H]3c3ccc(O)cc3)cc2)[C@@]12C(=O)Nc1ccc(I)cc12`, for which the z-score was 0.971 in assay [1]; 1.8 (inactive) in [2]; 0.668 (inactive) in [3]; 0.42 (inactive) in assay [5]; 1.67 (inactive) in assay [6]; 0.514 (inactive) in assay [7]. Further, the z-score was 0.099 (inactive) in [8]; 0.616 in assay [9]; -1.61 in assay [12]; -0.385 (inactive) in [13]; 0.552 (inactive) in [14]; 0.882 (inactive) in [15]. The composite z-score in [4] was -1.19 (inactive); in assay [10] it was 0.158; in assay [11] it was 0.0787 (inactive); in the assay with XIP peptide (Xip251-270), 0.794.

As for `NC(=O)[C@@H]1[C@H]2C(=O)O[C@H](c3ccccc3)[C@H](c3ccccc3)N2[C@H](c2ccccc2OCCO)[C@@]12C(=O)Nc1ccc(C#CCCO)cc12`, the z-score in [1] is 1.06; in assay [2], -1.45 (inactive); in [3], -0.476 (inactive); in [5], -0.104 (inactive); in assay [6] it was 0.895 (inactive); in assay [7] it was 0.386 (inactive). For the same molecule, the z-score in assay [8] is -0.318 (inactive); in assay [9], -1.29; in assay [12], 0.291; in assay [13] it was -5.7 (inactive); in [14] it was -0.266 (inactive); in assay [15], -0.161 (inactive). In addition, the composite z-score in assay [4] is -0.58 (inactive); in assay [10] it was -0.0048; in assay [11], 0.585 (inactive); with XIP peptide (Xip251-270), 0.588.
